Experimental data reported in PubChem BioAssay AID463173 (ICCB-Longwood Screening Facility, Harvard Medical School, 2010).
Out of some 52,000 compounds screened, about 1,700 (3.3%) were called active. What follows is part of a selection rich in actives, with near analogues and random picks from the rest. Values without a mark were called inactive. Rule as the data show it: active = survival mostly below about 52% (no sharp cut-off); inactive = mostly above about 56%.

Tested on: Wild type
Experiment: growth inhibition of S. aureus wild type versus tarO mutant, primary screen, teichoic acid synthesis inhibitors, RN4220, OD600 (AID 463173)
Details: S. aureus RN4220 wild type/DeltatarO growth, OD600, 18 h, active compounds read low, screened at 18.75 µg/mL (by protocol)

Compound | survival
Cc1ccc2nc(-c3ccc(O)cc3)c(Nc3ccc(Cl)cc3)n2c1 | 69%
O=C(c1ccc2c(Cl)c3c(nc2c1)CCCC3)N1CCN(c2cccc(Cl)c2)CC1 | 62%
Fc1ccc(-n2nc(-c3ccccc3)c3cnc4ccccc4c32)cc1Cl | 138%
CC1CCCCN1CCCNC(=O)c1cc(Sc2cccc(Cl)c2)nc2ccccc12 (stereo not drawn) | 54%
COc1ccccc1-c1cc(C(=O)N2CCN(c3ccccc3)CC2)no1 | -10% (active)
COc1ccccc1NC(=O)CN(c1ccc(C(C)C)cc1)S(=O)(=O)c1c(C)noc1C | 88%
CCC(C(=O)NC1CCCCC1)n1c(SCc2cccc(F)c2)nc2ccncc21 (stereo not drawn) | 124%
COc1ccc(-c2cc(C)no2)cc1S(=O)(=O)N1CC(C)Oc2ccccc21 (stereo not drawn) | -6% (active)
Oc1ccccc1C(C#Cc1ccccc1)N1CCOCC1 (stereo not drawn) | 110%
CCc1ccc(NC(=O)c2ccc(F)c(S(=O)(=O)N(C)C3CCCCC3)c2)cc1 | 71%
CCCc1cc(=O)[nH]c(SCc2nc(-c3ccc(C)cc3)no2)n1 | 73%
Cc1cncn1CCc1nc2c3ccccc3nc(SCC(=O)Nc3cccc(Cl)c3)n2n1 | 80%
CCOC(=O)c1sc2ncn(CC(=O)Nc3ccc(N(C)C)cc3)c(=O)c2c1C | 89%
O=C(NCCc1ccc(Cl)cc1)C1COc2ccccc2C1 (stereo not drawn) | 88%
CCOc1ccc(C(=O)Nc2ccc(-n3nncc3-c3ccccc3)cc2)cc1OCC | 135%
COc1ccc(C(=O)NNc2ncnc3c2cnn3-c2ccc(C)cc2C)cc1 | -3% (active)
CC(C)C(=O)Nc1nnc(SCc2cc(=O)n3ccccc3n2)s1 | 117%
CCOc1ccc(N(C)C(=O)C2CCN(S(=O)(=O)c3c(C)noc3/C=C/c3ccc(C)cc3)CC2)cc1 | 153%
Cc1cccc(C(=O)Nc2ccc(N3CCN(c4ccc(F)cc4)CC3)c(C(=O)O)c2)c1 | 63%
Nc1nn(-c2ccccc2)nc1C(=O)OCc1c(F)cccc1Cl | 61%
Cc1ccc(Cn2c(=O)n(Cc3ccco3)c(=O)c3sc4ccccc4c32)cc1 | 94%
Cc1ccc(N2CC(NC(=O)C3CCCC3)CC2=O)cc1 (stereo not drawn) | 55%
O=C(COc1ccc(Cl)cc1)Nc1nnc(S(=O)(=O)N2CCc3ccccc32)s1 | 12% (active)
Cc1ccc(NC(=O)Cn2c(=O)n(-c3ccccc3)c(=O)c3ccc(C(=O)NCc4ccc5c(c4)OCO5)cc32)c(C)c1 | 138%

Compound | survival
COc1ccc(/C=C/C(=O)Nc2ccc(Cl)c(Cl)c2)cc1OC | 5% (active)
Cc1ccc(CNC(=O)CSCc2nc(-c3cccc(C)c3)oc2C)cc1 | -1% (active)
CC(C)CSc1nnc(-c2ccccc2)c(-c2ccccc2)n1 | -4% (active)
N#C/C(=C\c1cc(Br)c(O)c(Br)c1)c1nc2ccccc2c(=O)[nH]1 | 94%
O=C(Nc1ccc(F)cc1F)c1cc(CN2CCOCC2)on1 | 69%
Cc1coc2c(C)c3oc(=O)c(CC(=O)NCCc4ccc(Cl)cc4)c(C)c3cc12 | 99%
CCOc1ccc(C(=O)Nc2nnc(SCc3cc(=O)n4ccccc4n3)s2)cc1 | 69%
CCC(=O)N1CCN(C(=O)CC)C1c1ccccc1 | 99%
CCc1noc(-c2ccc(N3CCC(C)CC3)c([N+](=O)[O-])c2)n1 | 93%
CCCNC(=O)CSc1c2c(nc3ccc(Cl)cc13)CCCC2 | 72%
COc1ccc(CNC(=O)CSc2c3c(nc4ccc(Cl)cc24)CCCC3)cc1 | 76%
CC1CCN(c2ncnc3c2nnn3C)CC1 | 83%
O=C(CSc1nnc(-c2ccc(Cl)cc2)c(-c2ccc(Cl)cc2)n1)NC1CCCC1 | 65%
CCOC(=O)c1noc2ncn(CC(=O)Nc3ccccc3OC)c(=O)c12 | 133%
C#CCNc1nc(CC(C)C)nc2c1nnn2Cc1ccccc1 | 101%
CN(Cc1ccccc1)C(=O)c1cc(-c2cccc(Cl)c2)on1 | -15% (active)
CCS(=O)(=O)Nc1ccc(-c2cn3ccsc3n2)cc1 | -1% (active)
COc1cc(C2C(=O)N(C3CCCCC3)CC(=O)N2CCc2ccccc2)ccc1OC(C)C (stereo not drawn) | 89%
Cc1ccc(C2=CC(c3ccc(Cl)cc3)n3nc(-c4ccc(C)cc4)nc3N2)cc1 (stereo not drawn) | 1% (active)
CCOc1ccc(NC(=O)CCCc2nc(-c3cccc(OC)c3)no2)cc1 | 87%
COc1ccc(-c2nc3ccccc3o2)cc1NC(=O)c1ccc(OCC(C)C)cc1 | 55%
Cc1cc(C)cc(OC(C)C(=O)Nc2nonc2-c2ccc(Br)cc2)c1 (stereo not drawn) | 17% (active)
CCOC(=O)C(Cc1ccccc1)N1C(=O)c2ccccc2C1=O (stereo not drawn) | 104%
Cc1cccc(C)c1Nc1c(-c2ccccc2Cl)nc2cnccn12 | 123%

Compound | survival
CNC(=O)C1CCN(Cc2cc3ccccc3n2Cc2cccc(C)c2)CC1 | 81%
CCC(=O)N1CCc2cc(S(=O)(=O)CCC(=O)N3CCN(c4cccc(C)c4)C(C)C3)ccc21 (stereo not drawn) | 83%
Cc1ccc2nc(N(CCCN(C)C)C(=O)c3ccco3)sc2c1 | 72%
CCCN(CCC)CCNC(=O)Cn1cc2c(n1)-c1c(oc(C(=O)N3CCCC3)c1C)CC2 | 106%
Cc1ccc([N+](=O)[O-])cc1NC(=O)CN(c1ccccc1)S(=O)(=O)N(C)C | 69%
Cc1nc2nc[nH]n2c(=O)c1NS(=O)(=O)c1ccc(Br)cc1 | 84%
O=C(CSc1nnc(-c2ccc(Br)cc2)n1-c1ccccc1)c1ccccc1 | 97%
CCc1ccccc1N(C)C(=O)C1CCCN(c2ncnc3c2nc2n3CCCCC2)C1 (stereo not drawn) | 75%
O=C(COc1ccccc1F)Nc1ccccc1OCc1cc(=O)n2ccccc2n1 | 79%
COc1ccc2c(C)cc(SCC(=O)Nc3nsc(-c4ccc(C(C)(C)C)cc4)n3)nc2c1 | 5% (active)
CCOC(=O)c1c(NC(=O)C(C)Oc2ccccc2F)sc(C(C)=O)c1C (stereo not drawn) | 65%
COC(=O)c1ccc(Cn2c(SCc3ccccc3F)nc3ccncc32)cc1 | 74%
COc1cc(SC)ccc1C(=O)N1CCn2c3c(c4cc(C)ccc42)CCCC31 (stereo not drawn) | 85%
CC(C)(C)OC(=O)N1CCC(c2c(C(=O)N3CCN(c4ccccn4)CC3)cnn2-c2ccc(F)cc2F)CC1 | 71%
COc1ccc(CCNC(=O)C2COc3ccccc3C2)cc1OC (stereo not drawn) | 59%
Cc1ccc(S(=O)(=O)N2CCC(C(=O)NCc3ccccc3Cl)CC2)cc1 | 64%
Cc1ccc(CNC(=O)c2cc(C3CC3)nc3c2c(C)nn3-c2cccc(Cl)c2C)cc1 | 94%
Cc1oc(-c2ccccc2)nc1CSc1nnc(C)n2c1cc1sccc12 | 83%
COc1ccccc1N1CCN(Cc2nnc(-c3ccccc3C)o2)CC1 | 82%
Cc1ccc(C)c(NC(=O)CCOc2ccccc2)c1 | 94%
Cn1c(=O)c2c(nc(NCc3ccccc3)n2Cc2ccccc2)n(C)c1=O | 79%
CCOC(=O)c1cccc(NC(=O)CCCn2c(C)c3cnn(-c4ccccc4)c(=O)c3c2C)c1 | 77%
CC1CCN(c2oc(-c3cccs3)nc2S(=O)(=O)c2ccc(Cl)cc2)CC1 | -8% (active)
CC(C)NC(=O)C1CCCCC1C(=O)O (stereo not drawn) | 88%

Compound | survival
Cc1ccc(NC(=O)N2CC3CCCN3c3ccccc32)cc1Cl (stereo not drawn) | 83%
COc1ccc(C(=O)N(CC(=O)NC2CCCC2)C2CCCCC2)cc1OC | 106%
Cc1cccc(C)c1NC(=O)CN1C(=O)CCSc2ccc(S(=O)(=O)N3CCCC3)cc21 | 72%
CNc1nc(OCC#N)nc(N2CCCCC2)n1 | 119%
N#Cc1c(-n2ncnc2-c2cccc(Br)c2)sc2c1CCCCC2 | 45%
Cc1ccc(Cn2cc(C(=O)c3ccc(C)cc3)c(=O)c3ccc(C)nc32)cc1 | 20% (active)
COC(=O)c1ccccc1NC(=O)C1=C(C)C(=O)OC12CCC(C)CC2 (stereo not drawn) | -6% (active)
CC(C)OCCCNc1ncnc2sc3c(c12)CCCC3 | 79%
COc1cccc(NC(=O)CSc2ncc3c(n2)-c2ccc(Cl)cc2N(C)S3(=O)=O)c1 | 10% (active)
COc1cccc(C2C(C(=O)Nc3ccc(Cl)cc3)=C(C)Nc3c(C(=O)Nc4ccccc4)cnn32)c1OC (stereo not drawn) | 93%
COc1ccc(-c2cc(C(F)(F)F)c(C#N)c(SCC(=O)Nc3cccc(C)c3)n2)cc1 | 74%
CC1=C(c2ccc(C(C)C)cc2)S(=O)(=O)N=C1N1CCC(C(=O)NCc2ccc(C)o2)CC1 | 63%
CCOc1ccccc1NC(c1nnc(-c2ccccc2)o1)c1ccc(F)cc1Cl (stereo not drawn) | 2% (active)
O=C(COCc1cc(-c2cccs2)on1)N1CCN(c2cccc(Cl)c2)CC1 | 10% (active)
COc1ccc(Cl)cc1NC(=O)C(C)N1Cc2ccccc2C1=O (stereo not drawn) | 85%
Cc1cc(C)cc(NC(=O)Cn2nnc(C(=O)NCc3ccccc3Cl)c2N)c1 | 77%
Cc1ccc(CNC(=O)C2CCCN(Cc3nc(-c4cccc(C)c4)oc3C)C2)cc1 (stereo not drawn) | 4% (active)
COc1ccc(-c2nc3sc(CCNC(=O)C(=O)Nc4cc(C)cc(C)c4)c(C)n3n2)cc1 | 89%
CCc1c(CN2CCN(c3cccc(C)c3)C(C)C2)csc1C (stereo not drawn) | 94%
CCCCN1CC(c2nc3ccccc3n2CCCCOc2cc(C)cc(C)c2)CC1=O (stereo not drawn) | 14% (active)
COc1ccc(N2CCN(c3oc(/C=C/c4cccc(OC)c4)nc3C#N)CC2)cc1 | 83%
